{
  "source": "PubChem BioAssay (Tox21)",
  "note": "Several values for one entry are separate records, joined by “and”; a condition that tells them apart may be missing. Identical values can stand only once. Results filed as inconclusive are left out. Entries that show only a call come without a potency. Unmarked numbers belong to inactive results. Activity calls are given as the source filed them. The call rests on the fitted dose curve; in most records, active means well fitted cell-killing curve with a large enough effect in the repeat runs; inconclusive means weak or mixed curves, or effect the other way; inactive means no such curve, though single readings can be large or run the other way. Potency means the concentration at half of the fitted maximal effect.",
  "data": [
    {"experiment": "qHTS assay to identify small molecule agonists of the RXR signaling pathway - cell viability counter screen (AID 1159529); further: nearly all actives have a fitted effect of over 50% in size", "details": "RXR-alpha-bla HEK293T viability, CellTiter-Glo, 16 h; series mostly up to 76.8 µM", "excerpt": "National Center for Advancing Translational Sciences [NCATS]\nNIH Chemical Genomics Center [NCGC]\nU.S. Environmental Protection Agency [EPA]\nNational Institutes of Environmental Health Sciences [NIEHS]\nNational Toxicology Program [NTP]\nU.S. Food and Drug Administration [FDA]\nThe Retinoid X receptor (RXR), a nuclear hormone receptor expressed in liver, spleen, placenta, epidermis, central nervous system. These receptors are able to form homo and heterodimers with other nuclear receptors and due to this heterodimerizing ability, RXR functions as master regulators producing diverse physiological effects. Three subtypes of RXR exist; alpha, beta and gamma. Retinoid X receptor alpha (RXR-alpha) has potential roles in metabolic signaling pathways, skin alopecia, dermal cysts, cardiac development, insulin sensitization etc. Therefore screening environmental chemicals on RXR-alpha signaling can be used for the studies focused on such therapeutic applications. For quantification of RXR-alpha ligands signaling, GeneBLAzer RXR alpha-UAS-bla HEK 293T (Life Technologies, Carlsbad, CA) cells containing a beta-lactamase reporter-gene under control of Retinoid X receptor-alpha response element were used to screen Tox21 10K library. The cytotoxicity of the Tox21 compound library against the RXR-alpha HEK 293T cell line was tested in parallel by measuring cell viability using CellTiter-Glo assay (Promega Corporation, Madison, WI) in the same wells.\nTox21 Assay Protocol Summary:\nRXR-alpha HEK 293T cells were dispensed at 2,000 cells/6 uL of assay medium containing 2% charcoal-stripped FBS using a Multidrop Combi (ThermoFisher Scientific, Waltham, MA) dispenser. The assay was performed in black wall/clear-bottom 1536-well plates (Greiner Bio-One North America Inc. Monroe, NC). Tetraoctyl ammonium bromide was used as a positive control in the cytotoxicity screen. After the assay plates were incubated at 37 C and 5% CO2 for 5 hr, 23 nL of compounds dissolved in DMSO, positive control or DMSO only were transferred to the assay plate by a Pintool station (Kalypsys, San Diego, CA). The assay plates were incubated at 37 C and 5% CO2 for 16 hr. One uL of LiveBLAzer B/G FRET substrate (Life Technologies) was added using a Flying Reagent Dispenser (FRD) (Aurora Discovery, San Diego, CA) and the plates were incubated at room temperature for 2 hr. Fluorescence intensity (405 nm excitation, 460/530 nm emission) was measured using an Envision plate reader (PerkinElmer, Shelton, CT). For cytotoxicity, 4 uL/well of CellTiter-Glo reagent was added into the assay plates using an FRD. After 30 min incubation at room temperature, the luminescence intensity was measured using a ViewLux plate reader (PerkinElmer).", "values": [
      {"smiles": "CCc1cccc(CC)c1NC(=O)CN(CC(=O)O)CC(=O)O", "Potency": "inactive"},
      {"smiles": "CCCCCCCCCCCCOC(=O)c1ccc(O)cc1", "Potency": "inactive"},
      {"smiles": "CC(C)NC[C@@H](O)COc1ccc(CC(N)=O)cc1", "Potency": "inactive"},
      {"smiles": "CN(C)CCN1CCN(c2cccc(Cl)c2)C1=O", "Potency": "inactive"},
      {"smiles": "Cc1c(N)cccc1C(F)(F)F", "Potency": "inactive"},
      {"smiles": "O=S(=O)(O)c1ccccc1/C=C/c1ccc(-c2ccc(/C=C/c3ccccc3S(=O)(=O)O)cc2)cc1", "Potency": "inactive"},
      {"smiles": "CCCC[P+](C)(CCCC)CCCC", "Potency": "inactive"},
      {"smiles": "CC/C=C\\CCCCCO", "Potency": "inactive"},
      {"smiles": "C[C@@H](O)[C@H](N)C(=O)O", "activity change, negative = cytotoxicity": "1.63% [at 15.8 µM]"},
      {"smiles": "CC(C)=CCC1=C(O)c2ccccc2C(=O)C1=O", "Potency": "inactive"},
      {"smiles": "CCC(=O)OC(=O)CC", "Potency": "43.3 µM (active)"},
      {"smiles": "Cc1cc(C(C)(C)C)c(O)c(C)c1Cn1c(=O)n(Cc2c(C)cc(C(C)(C)C)c(O)c2C)c(=O)n(Cc2c(C)cc(C(C)(C)C)c(O)c2C)c1=O", "Potency": "inactive"},
      {"smiles": "Cl[Si](Cl)(c1ccccc1)c1ccccc1", "Potency": "inactive"},
      {"smiles": "Cc1ccc(C)cc1", "Potency": "inactive"},
      {"smiles": "CCn1c2ccccc2c2cc([N+](=O)[O-])ccc21", "Potency": "inactive"},
      {"smiles": "Nc1ccc(C(=O)O)c(O)c1", "Potency": "inactive"},
      {"smiles": "CC(=O)OCC=C(C)C", "Potency": "inactive"},
      {"smiles": "O=C(O)CN(CCN(CC(=O)O)CC(=O)O)CC(=O)O", "activity change, negative = cytotoxicity": "-6.94% [at 2.72 µM]"},
      {"smiles": "O=C(O)c1cccc(C(F)(F)F)c1", "Potency": "inactive"},
      {"smiles": "C=CC(=O)OCCOC(=O)C=C", "Potency": "inactive"},
      {"smiles": "CCCCCc1ccc(Cl)cc1", "Potency": "inactive"},
      {"smiles": "O=S(=O)(O)c1ccc(Nc2nc(Nc3ccc(/C=C/c4ccc(Nc5nc(Nc6ccc(S(=O)(=O)O)cc6)nc(N(CCO)CCO)n5)cc4S(=O)(=O)O)c(S(=O)(=O)O)c3)nc(N(CCO)CCO)n2)cc1", "Potency": "inactive"},
      {"smiles": "CCCCC(CC)CN1CN(CC(CC)CCCC)CC(C)(N)C1", "note": "(stereo not given)", "Potency": "inactive"},
      {"smiles": "CCCCCCOC(=O)C(C)CC", "note": "(stereo not given)", "Potency": "inactive"},
      {"smiles": "Nc1ccc(NCCO)c([N+](=O)[O-])c1", "Potency": "inactive"},
      {"smiles": "CC(C(=O)O)c1ccc2c(c1)[nH]c1ccc(Cl)cc12", "note": "(stereo not given)", "Potency": "inactive"},
      {"smiles": "ClCCl", "Potency": "inactive"},
      {"smiles": "CCCCCCCCCCCCOCCOCCOCCOCCOCCOCCOCCOCCOCCO", "Potency": "16.9 µM (active)"},
      {"smiles": "Clc1ccnc(Cl)n1", "Potency": "inactive"},
      {"smiles": "O=C(O)CCN(C1(C(=O)NO)CCCC1)S(=O)(=O)c1ccc(Oc2ccc(F)cc2)cc1", "Potency": "inactive"},
      {"smiles": "C=CC(C)(CCC=C(C)C)OC=O", "note": "(stereo not given)", "Potency": "inactive"},
      {"smiles": "O[C@@H]([C@H](O)[C@H](O)CBr)[C@H](O)CBr", "Potency": "inactive"},
      {"smiles": "CCCCOC(=O)CO", "Potency": "inactive"},
      {"smiles": "S=c1nccc[nH]1", "Potency": "inactive"},
      {"smiles": "CCCCCCCCCCCCCC[N+](C)(C)C", "Potency": "10.6 µM (active) and 15.5 µM (active) and 21.3 µM (active)"},
      {"smiles": "C#C[C@]1(O)CC[C@H]2[C@@H]3[C@H](C)CC4=C(CCC(=O)C4)[C@H]3CC[C@@]21C", "Potency": "inactive"},
      {"smiles": "CC(C)(C)NSc1nc2ccccc2s1", "Potency": "inactive"},
      {"smiles": "CC1=CCC(=C(C)C)CC1", "Potency": "inactive"},
      {"smiles": "C1CCC(SSC2CCCCC2)CC1", "Potency": "inactive"},
      {"smiles": "CCCCNS(=O)(=O)c1ccc(C)cc1", "Potency": "inactive"}
    ]}
  ]
}
